Compound activity (PubChem BioAssay)
Pf growth 96h – Primary qHTS for delayed death inhibitors of the malarial parasite plastid, 96 hour incubation; P. falciparum luciferase reporter growth, 96 h; Potency, µM (top dose mostly 28.7 µM), hits mostly inhibitors; hit rate 6.9% among 320,000; AID 504834, 2011
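P. falciparum expressing integrated firefly luciferase, in erythrocytes at 2% hematocrit, 0.05% parasitemia, incubated with compounds 96 h at 37 C, 5% CO2. Growth inhibition read as loss of luminescence; two-generation exposure targets delayed-death apicoplast inhibitors.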
Pf growth 48h – Primary qHTS for delayed death inhibitors of the malarial parasite plastid, 48 hour incubation; hit rate 5.9% among 310,000; P. falciparum luciferase growth in erythrocytes, 48 h; Potency, µM (doses to about 28.7 µM), most hits filed as inhibitors
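Read-out is firefly luciferase luminescence from an integrated reporter in P. falciparum, so falling signal marks reduced parasite growth. Infected erythrocytes were at 2% hematocrit and 0.1% parasitemia (final) in Albumax-supplemented RPMI 1640.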
Shiga toxin inh – A qHTS for Small Molecule Inhibitors of Shiga Toxin. Vero cells, Shiga toxin protein synthesis inhibition reporter. inhibition, % at 38.7 µM. hit rate 9.2% among 290,000; in the data active = inhibition mostly above about 28%, no sharp cut-off; inactive = mostly below about 43%
Cycloheximide cs – Cycloheximide Counterscreen for Small Molecule Inhibitors of Shiga Toxin; cell reporter, cycloheximide protein synthesis inhibition counterscreen; max response, %; hit rate 12% among 300,000; in the data active = max response mostly above about 13%, no sharp cut-off; inactive = mostly below about 14%; note: read at 38.3 µM for the half of the compounds with a filed dose
HCV inhibitor – qHTS Assay for Inhibitors of Hepatitis C Virus (HCV); Huh7.5.1 HCVcc-Cre infection, luciferase reporter, 44 h; Potency, µM (titrated, usually from 41.8 µM), most hits filed as inhibitors; hit rate 3.4% among 340,000; AID 651820, 2012
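Infectious HCVcc-Cre (~0.5 moi) was added to cells just after compound, with cells seeded 4 h earlier at 1,000 per well. Luciferase activity after 44 h culture reported infection; substrate was incubated 15 min at room temperature before reading.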
HCMV inh – qHTS Assay for inhibitors of the human cytomegalovirus (HCMV); HFF cells, HCMV-luciferase reporter, 72 h; active compounds read low; activity change, negative = inhibition, % at 57.5 µM; hit rate 4.5% among 410,000; in the data active = activity change below about -60%; inconclusive = no clear call, values can overlap the other calls; inactive = above about -39%
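Inhibition of viral replication was scored as loss of reporter luminescence in HFFs infected with HCMV-luciferase (MOI 1 PFU/cell) for 72 h; compounds tested at 2 doses, normalized to buffer and Salinomycin controls.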
Numbers stand for hits; . = inactive; ? = inconclusive; / = not tested or not shown; [ ] = remark or other dose. Most compounds without a hit are left out; they make up all but 21% or so of the library. Unless noted, calls come from the whole dose curve; as a rule, active = well fitted inhibition curve with a large enough effect; inconclusive = small, poorly fitted or top-dose-only effect, or another doubt; inactive = no such curve, though single readings can be large or run the other way.

SMILES	Pf growth 96h	Pf growth 48h	Shiga toxin inh	Cycloheximide cs	HCV inhibitor	HCMV inh
C/C(=N\NC(=S)Nc1ccc(F)cc1)C1CC1	11.7µM	?	.	28.6	.	.
O=C(Nc1ccc(N2CCCC2)cc1)c1ccccc1F	.	.	43	43	?	.
CC(=O)N1CCc2c(sc3c2c(=O)n(-c2ccccc2)c(=O)n3CC(=O)c2ccc(Cl)cc2)C1	/	/	/	/	/	.
COCC(C)NC(=O)C1CC(c2cccc(Br)c2)=NO1 (stereo not drawn)	.	.	.	.	3.16µM	.
NC(=O)c1cc(S(=O)(=O)NCc2cccs2)cs1	8.28µM	.	.	.	.	.
O=C1[C@@H]2Cc3c([nH]c4ccccc34)C(c3cccc(Br)c3)N2C(=O)CN1C1CCN(Cc2ccccc2)CC1 (stereo partly drawn)	?	1.5µM	.	18	?	.
CC(=O)Nc1cccc(C(=O)/C=C/c2ccc(C)cc2)c1	?	.	.	17	13µM	.
O=C(C(=O)N1CCN(c2ccccc2)CC1)c1cn(CC(=O)N2CCCCCC2)c2ccccc12	?	9.3µM	.	.	?	.
CCCCn1cnc2c(oc3ccccc32)c1=O	?	.	72	51	.	.
CC1CCCN(Cc2nc3c(c(=O)n(C)c(=O)n3C)n2Cc2ccc(Cl)cc2Cl)C1 (stereo not drawn)	/	/	/	/	/	.
COc1ccc(C(CNC(=O)C(CCSC)NC(=O)c2ccccc2Cl)N2CCCC2)cc1 (stereo not drawn)	?	?	/	/	.	.
c1ccc2[nH]c(-c3cscn3)nc2c1	.	.	102	53	.[8.37 µM]	-90
CCOC(=O)C(=Cc1ccc(F)cc1)C(=O)OCC	.	.	.	.	/	/
CCOc1ccc(NC(=O)CSc2nc(-c3cccs3)cc(C(F)(F)F)n2)c([N+](=O)[O-])c1	.	.	.	.	.	-100.9
CC(NS(=O)(=O)c1ccc(OCC(=O)NCc2ccncc2)cc1)c1ccccc1 (stereo not drawn)	?	.	.	.	.	?
CC(=NNC(=S)N1CCCC1)c1ccccn1	/	/	/	/	/	-99
Cc1cnc(NC(=O)c2ccc(OCC3CCCO3)cc2)s1 (stereo not drawn)	.	.	.	.	.	.
Cc1cccc(C)c1C(=NCCCN(C)C)c1ccccc1	4.65µM	9.28µM	.	.	.	.
O=C(NCCCN1CCCC1=O)Nc1ccc(Br)cc1Cl	10µM	.	38	28	.	.
CCC(C)C(=O)N1c2ccccc2C(=C2SC(C(=O)OC)=C(C(=O)OC)S2)C(=S)C1(C)C (stereo not drawn)	?	9.3µM	.	.	?	.
Cc1ccc2nc(SCC(=O)N3CCN(C(=O)c4ccco4)CC3)[nH]c2c1	.	.	.	.	.	.
COc1ccc(CN(CCN(C)C)c2ncccn2)cc1	?	.	/	/	/	/
CCSc1ncc(Cl)c(C(=O)N2CCN(c3ccccc3OC)CC2)n1	/	/	/	/	/	.
NC(=O)c1cc(S(=O)(=O)Nc2ccc(OC(F)(F)F)cc2)cs1	?	13µM	.	.	.	.
COC(=O)c1cc(S(=O)(=O)NCC2CCN(CCc3ccc(OC)cc3)CC2)c[nH]1	.	.	.	.	.	.
SMILES	Pf growth 96h	Pf growth 48h	Shiga toxin inh	Cycloheximide cs	HCV inhibitor	HCMV inh
CC(C)(C)c1ccc(/C=C/C(=O)N2CCCCC2)cc1	?	.	81	51	.	.
CC(=O)N(C)c1ccc(N=Cc2cc3c(cc2[N+](=O)[O-])OCO3)cc1	/	/	/	/	.	.
COC(=O)Cc1ccc2oc(-c3cccnc3)nc2c1	.	.	88	49	.	.
O=c1c2oc3ccccc3c2n(Cc2ccc(Cl)cc2)c(=O)n1Cc1ccco1	/	/	/	/	/	.
Cc1ccc2nc(CN(C)C(=O)[C@@H](Cc3ccccc3)NC(=O)[C@H]3O[C@@H](n4cnc(C(N)=O)n4)[C@H](O)[C@@H]3O)[nH]c2c1	/	/	/	/	/	.
COc1ccc(-c2nc(N)ncc2-c2ccc(OC)c(OC)c2)c(O)c1	.	.	.	.	.	.
Cc1ccc(NC(=S)NCC2CCN(C(C)c3ccccc3)C2)cc1C (stereo not drawn)	.	?	.	.	.	-63
C/C=C\C=C\C(=O)N1CC2(CC(c3cccc(NC(=O)CC)c3)=NO2)C[C@H]1C(N)=O (stereo partly drawn)	.	.	.	.	.	.
COc1cc(C(=O)N(c2ccc(C)c(C)c2)C2C=CS(=O)(=O)C2)cc(OC)c1OC (stereo not drawn)	.[1.15 µM]	.	.	.	.	.
CC(C)(C)c1ccc(-c2noc(CCC(=O)NCC3CCCO3)n2)cc1 (stereo not drawn)	.	/	.	43	?	-72
